{
  "source": "PubChem BioAssay AID1942",
  "about": "(Johns Hopkins Ion Channel Center, 2009)",
  "note": "Screen size: about 2,400 compounds; about 580 (24%) were called active.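 Rule for the calls: active = activity change at or above the mean plus 3 SD of buffer wells without dofetilide, per plate; inactive = the rest.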 Only a sample is shown.",
  "data": [
    {"target": "Potassium voltage-gated channel subfamily KQT member 2 (Rattus norvegicus) (UniProt O88943)", "sequence (O88943 whole entry, looked up)": "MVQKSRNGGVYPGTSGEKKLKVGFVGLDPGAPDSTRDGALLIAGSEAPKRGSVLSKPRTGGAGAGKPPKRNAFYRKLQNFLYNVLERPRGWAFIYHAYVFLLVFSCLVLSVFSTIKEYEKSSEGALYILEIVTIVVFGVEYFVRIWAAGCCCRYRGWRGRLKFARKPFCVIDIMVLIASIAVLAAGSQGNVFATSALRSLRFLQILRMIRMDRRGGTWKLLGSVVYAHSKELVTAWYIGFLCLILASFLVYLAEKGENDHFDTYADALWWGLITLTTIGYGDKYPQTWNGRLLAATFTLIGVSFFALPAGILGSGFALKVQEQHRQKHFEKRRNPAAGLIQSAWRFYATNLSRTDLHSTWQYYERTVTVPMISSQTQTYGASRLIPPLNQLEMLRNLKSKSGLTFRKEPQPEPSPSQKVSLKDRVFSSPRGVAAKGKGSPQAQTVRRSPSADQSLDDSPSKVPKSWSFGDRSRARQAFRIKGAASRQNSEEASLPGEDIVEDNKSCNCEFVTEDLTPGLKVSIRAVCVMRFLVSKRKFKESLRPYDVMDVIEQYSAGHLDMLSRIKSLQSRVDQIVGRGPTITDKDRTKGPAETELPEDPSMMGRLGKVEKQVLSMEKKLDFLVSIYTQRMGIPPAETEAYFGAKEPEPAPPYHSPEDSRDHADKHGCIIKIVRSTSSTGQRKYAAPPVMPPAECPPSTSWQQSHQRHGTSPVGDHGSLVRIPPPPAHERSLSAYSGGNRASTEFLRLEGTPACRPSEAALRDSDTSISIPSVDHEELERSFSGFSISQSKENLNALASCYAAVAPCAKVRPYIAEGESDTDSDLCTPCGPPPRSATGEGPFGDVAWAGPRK", "test": "KCNQ2 potentiation in CHO cells – cell-based, FluxOR thallium flux, counter-screen for hERG block protector project, confirmation (AID 1942);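 note: normalized value minus buffer-control mean plus three SD of buffer wells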", "conditions": "FluxOR thallium flux fluorescence, at 10 µM, active compounds read high", "values": [
      {"smiles": "COc1ccc(-n2c(SCc3ccccn3)nc3c(c2=O)SCC3)cc1OC", "activity change, less the hit threshold": "-2.7% (inactive)"},
      {"smiles": "S=c1[nH]cnc2scc(-c3ccc(Br)cc3)c12", "activity change, less the hit threshold": "4.9% (active)"},
      {"smiles": "COc1ccccc1C(=O)NNC(=S)NC(=O)c1sc2ccccc2c1Cl", "activity change, less the hit threshold": "19.7% (active)"},
      {"smiles": "CC(=O)N1C(=O)/C(=C2\\SC(=S)N(NC(=O)c3ccc(O)cc3)C2=O)c2ccccc21", "activity change, less the hit threshold": "-12.5% (inactive)"},
      {"smiles": "COc1ccc(N2CCN(CC(O)COc3ccc(F)cc3)CC2)cc1", "note": "(stereo unspecified)", "activity change, less the hit threshold": "-24.2% (inactive)"},
      {"smiles": "COc1ccc(C(=O)NCc2nnc(SCC(=O)NC3CCCCC3)n2C)cc1", "activity change, less the hit threshold": "-21.9% (inactive)"},
      {"smiles": "COCC(=O)N(Cc1ccco1)c1nnc(C2CCOC2)s1", "note": "(stereo unspecified)", "activity change, less the hit threshold": "-22.7% (inactive)"},
      {"smiles": "CCCCC(=O)Nc1ccc(NCc2ccc(C)s2)cc1", "activity change, less the hit threshold": "42.5% (active)"},
      {"smiles": "CCCCn1nnc(NC(=O)c2ccc(-c3cccc([N+](=O)[O-])c3)o2)n1", "activity change, less the hit threshold": "-21.1% (inactive)"},
      {"smiles": "CCOC(=O)c1c(-c2ccccc2)csc1NC(=S)NC", "activity change, less the hit threshold": "19% (active)"},
      {"smiles": "CCC1(CC)Cc2ccccc2-c2[nH]c(=S)[nH]c(=O)c21", "activity change, less the hit threshold": "-28.1% (inactive)"},
      {"smiles": "CCOC(=O)C1=NN(C(=O)c2ccccc2)C(O)(c2ccc(C)cc2)C1", "note": "(stereo unspecified)", "activity change, less the hit threshold": "2.6% (active)"},
      {"smiles": "CCc1ccc(/C=C/C(=O)c2cc(Br)ccc(=O)c2O)cc1", "activity change, less the hit threshold": "-8.6% (inactive)"},
      {"smiles": "COc1ccc2[nH]c3c(=O)n(CCN4CCOCC4)cnc3c2c1", "activity change, less the hit threshold": "-15.3% (inactive)"},
      {"smiles": "O=C(CSc1cccc2cccnc12)N/N=C/c1cccnc1", "activity change, less the hit threshold": "-18.6% (inactive)"},
      {"smiles": "NC(=O)CSc1nc2ccccc2c(=O)n1CCc1ccccc1", "activity change, less the hit threshold": "-15.2% (inactive)"},
      {"smiles": "Cc1ccc(-n2ccc(=O)c(C(=O)Nc3ccc(S(=O)(=O)Nc4nccs4)cc3)n2)cc1", "activity change, less the hit threshold": "-13.6% (inactive)"},
      {"smiles": "O=C(Nc1nnc(-c2ccc3c(c2)CCCC3)o1)C1COc2ccccc2O1", "note": "(stereo unspecified)", "activity change, less the hit threshold": "4.3% (active)"},
      {"smiles": "S=c1[nH]nc(-c2ccccn2)n1/N=C/c1ccc(-c2ccccc2Br)o1", "activity change, less the hit threshold": "-12.9% (inactive)"},
      {"smiles": "COc1ccccc1CC(=O)Nc1ccc(OC)c(OC)c1", "activity change, less the hit threshold": "-12.4% (inactive)"},
      {"smiles": "Cc1csc2c(N3CCCCC3)ncnc12", "activity change, less the hit threshold": "3.5% (active)"},
      {"smiles": "Cc1cc(OCc2ccc(C(=O)Nc3ccc(C(=O)O)cc3)o2)ccc1Cl", "activity change, less the hit threshold": "-15.9% (inactive)"},
      {"smiles": "C/C(=N\\NC(=O)c1ccc(NS(=O)(=O)c2cccs2)cc1)c1ccc2c(c1)OCO2", "activity change, less the hit threshold": "-25.3% (inactive)"},
      {"smiles": "O=c1cc(O)c2sc(Nc3ccc(F)c(Cl)c3)nc2[nH]1", "activity change, less the hit threshold": "-20.3% (inactive)"},
      {"smiles": "Cn1nc(C(=O)Nc2ccc3c(c2)OCO3)c2ccccc2c1=O", "activity change, less the hit threshold": "-16.1% (inactive)"},
      {"smiles": "O=C(Cn1nnc(-c2cccc(C(F)(F)F)c2)n1)N1CCCCCC1", "activity change, less the hit threshold": "13.3% (active)"},
      {"smiles": "CCOC(=O)c1c(NS(=O)(=O)Cc2ccccc2)sc2c1CCCC2", "activity change, less the hit threshold": "32.5% (active)"},
      {"smiles": "O=c1[nH]c(=S)[nH]c2c1C(c1ccc(Br)cc1)c1c([nH]c(=S)[nH]c1=O)O2", "activity change, less the hit threshold": "-17.1% (inactive)"},
      {"smiles": "C/C(=N\\NC(=O)c1cc2ccccc2cc1O)c1ccccn1", "activity change, less the hit threshold": "-9.4% (inactive)"},
      {"smiles": "COc1ccccc1Cn1c(=S)[nH]c2ccc(Br)cc2c1=O", "activity change, less the hit threshold": "-7.4% (inactive)"},
      {"smiles": "c1ccc(-c2ccnc3nc(N4CCN(c5ccccc5)CC4)nn23)cc1", "activity change, less the hit threshold": "-26.3% (inactive)"},
      {"smiles": "CC(C)(C)c1csc(NNC(=O)c2ccc(Cl)cc2)n1", "activity change, less the hit threshold": "-7.6% (inactive)"},
      {"smiles": "CCOC(=O)N1CCN(C(=O)CCn2c(=S)[nH]c3ccsc3c2=O)CC1", "activity change, less the hit threshold": "-2.5% (inactive)"},
      {"smiles": "CCCn1c(SCC(N)=O)nc2c(c1=O)C1(CCCC1)Cc1ccccc1-2", "activity change, less the hit threshold": "-2.1% (inactive)"},
      {"smiles": "C=CCNC(=O)c1ccccc1NC(=O)COc1ccc(OC)cc1", "activity change, less the hit threshold": "-11.7% (inactive)"},
      {"smiles": "CCOCCCNC(=O)C(NC(=O)Cc1cccs1)c1ccc(C)cc1", "note": "(stereo unspecified)", "activity change, less the hit threshold": "-21.4% (inactive)"},
      {"smiles": "S=C(NCCc1ccccc1)N/N=C/c1c(Cl)cccc1Cl", "activity change, less the hit threshold": "-18.4% (inactive)"},
      {"smiles": "COc1ccc(-c2csc(NC(=S)NC(=O)c3cccs3)n2)cc1Br", "activity change, less the hit threshold": "-20.8% (inactive)"},
      {"smiles": "O=C1C=C(NCCN2CCOCC2)C(=O)c2cnccc21", "activity change, less the hit threshold": "-10.1% (inactive)"},
      {"smiles": "Cc1cccc(NC(=S)N/N=C2/CCCCc3ccccc32)c1", "activity change, less the hit threshold": "-20.4% (inactive)"},
      {"smiles": "Cc1nc(NCCc2ccc(S(N)(=O)=O)cc2)c2c(C)c(C)sc2n1", "activity change, less the hit threshold": "0.6% (active)"},
      {"smiles": "CC(C)CC(=O)Nc1nc(=S)ss1", "activity change, less the hit threshold": "-15.9% (inactive)"},
      {"smiles": "O=Cc1cc(-c2ccccc2)[nH]c1-c1ccccc1", "activity change, less the hit threshold": "-15.3% (inactive)"},
      {"smiles": "COc1ccc(C(=O)CC(=O)C(=O)Nc2ccccc2)cc1", "activity change, less the hit threshold": "3.1% (active)"},
      {"smiles": "O=C(/C=C/Nc1ccc(F)c(F)c1)c1cccs1", "activity change, less the hit threshold": "-17.4% (inactive)"},
      {"smiles": "N#C/C(=C\\c1ccc(-c2ccccc2Cl)o1)C(=O)Nc1nc2ccccc2s1", "activity change, less the hit threshold": "-10.9% (inactive)"},
      {"smiles": "Cn1c(=O)cc(-c2ccccc2)c2ccccc21", "activity change, less the hit threshold": "-20.4% (inactive)"},
      {"smiles": "CCCCNC(=O)CC(NS(=O)(=O)c1ccc(C)cc1)c1ccco1", "note": "(stereo unspecified)", "activity change, less the hit threshold": "-14.3% (inactive)"},
      {"smiles": "O=C(CNC(=O)c1ccccc1)NCc1ccc(Cl)cc1", "activity change, less the hit threshold": "-10.7% (inactive)"},
      {"smiles": "Cc1ccccc1OCC(=O)NNC(=O)c1ccc2c(=O)n3c(nc2c1)CCC3", "activity change, less the hit threshold": "-15.4% (inactive)"},
      {"smiles": "O=C(NC(=S)N1CCN(c2c(Cl)cccc2[N+](=O)[O-])CC1)c1cccs1", "activity change, less the hit threshold": "7.2% (active)"},
      {"smiles": "C=C(C)CSc1nnc2[nH]c(=O)cc(N)n12", "activity change, less the hit threshold": "-18.3% (inactive)"},
      {"smiles": "CC(C)Cc1nnc(NC(=O)Cc2ccccc2[N+](=O)[O-])s1", "activity change, less the hit threshold": "-18.1% (inactive)"},
      {"smiles": "CC1c2nc3ccccc3n2C(CC(=O)NCCCN2CCOCC2)C(=O)N1Cc1ccccc1", "note": "(stereo unspecified)", "activity change, less the hit threshold": "-19.4% (inactive)"},
      {"smiles": "O=C(Cn1cnc2ccccc21)c1ccccc1", "activity change, less the hit threshold": "-11.5% (inactive)"},
      {"smiles": "O=C(NC(=S)NCCC1=CCCCC1)c1ccco1", "activity change, less the hit threshold": "42.7% (active)"},
      {"smiles": "C=Cc1ccc(Cn2c(=O)n(CCCOC)c(=O)c3sccc32)cc1", "activity change, less the hit threshold": "-28.9% (inactive)"},
      {"smiles": "C=CCN(CC=C)C(=S)NC(=O)c1ccc(C)c(Br)c1", "activity change, less the hit threshold": "135% (active)"},
      {"smiles": "Cc1ccc2nc(-c3ccncc3)cc(C(=O)Nc3ccc4c(c3)OCCO4)c2c1", "activity change, less the hit threshold": "-19.5% (inactive)"},
      {"smiles": "O=C(O)C[C@H]1c2cc(F)ccc2S(=O)(=O)N1C1CCCCC1", "activity change, less the hit threshold": "-10.2% (inactive)"},
      {"smiles": "CC(=O)c1c(C)c2c(n1CCN(C)C)CCCC2", "activity change, less the hit threshold": "-11.1% (inactive)"}
    ]}
  ]
}
